The list is not random: actives were taken first. Their share in the collection is about 7.5%.
RORg inh: inhibitors of mouse ROR gamma transcriptional activity. Potency, µM (titrated, usually from 53.6 µM), for inactives: at the top dose activity change, negative = inhibition, usual class: inhibitors. AID 2551. P51450. actives 5.4% (n = 310,000). Drosophila S2 Gal4-RORgamma UAS-luciferase reporter, 20 h; also: potency is read from the fitted curve at half-maximal effect; nearly all actives have a fitted effect of over 60% in size
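Drosophila Schneider cells stably carrying a metallothionein-driven Gal4 DBD–ROR gamma fusion and a UAS-Photinus luciferase reporter were exposed to compound for 1 hr, then induced with copper sulfate (700 uM final) for 20 hr at ambient temperature before luminescence reading.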
VP16 counter: inhibits Gal4-VP16 luciferase reporter, ROR gamma counter-screen. Potency, µM (top dose mostly 53.6 µM), for inactives: at the highest dose activity, negative = inhibition, actives largely listed as inhibitors. Drosophila S2 Gal4-VP16 UAS-luciferase, luminescence, 20 h. actives 3.5% (n = 310,000);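 also: Gal4-VP16 expression switched on by copper sulfate through the metallothionein promoter; potency is read from the fitted curve at half-maximal effect; nearly all actives have a fitted effect of over 50% in size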
B2AR arrestin: agonists driving beta-arrestin recruitment to human beta2-adrenergic receptor. P07550. actives 0.02% (n = 330,000). Potency, µM (titrated, usually from 46.1 µM), without a hit: at the top dose activation, hits mostly activators. beta-arrestin recruitment to beta2AR, cell-based reporter;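 also: potency is read from the fitted curve at half-maximal effect; 0% = DMSO controls and full agonism = EC100 isoproterenol or metaproterenol; nearly all actives have a fitted effect of over 65% in size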
Target sequence (P07550 whole entry, looked up): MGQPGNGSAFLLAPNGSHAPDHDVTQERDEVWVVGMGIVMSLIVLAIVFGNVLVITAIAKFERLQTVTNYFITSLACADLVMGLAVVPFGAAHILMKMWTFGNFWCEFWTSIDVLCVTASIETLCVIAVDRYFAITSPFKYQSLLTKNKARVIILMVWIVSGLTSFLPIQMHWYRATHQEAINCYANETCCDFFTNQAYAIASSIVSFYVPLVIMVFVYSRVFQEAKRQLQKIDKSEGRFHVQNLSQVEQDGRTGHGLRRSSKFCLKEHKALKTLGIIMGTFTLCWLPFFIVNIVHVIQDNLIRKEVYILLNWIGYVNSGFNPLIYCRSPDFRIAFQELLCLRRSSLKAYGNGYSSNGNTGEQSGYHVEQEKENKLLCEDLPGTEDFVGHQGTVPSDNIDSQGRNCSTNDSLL
TSHR antag: antagonists of human thyroid stimulating hormone receptor; actives 0.2% (n = 330,000); activity change, negative = inhibition, % at 11.5 µM; P16473; TSHR-expressing cells, TSH-stimulated cAMP HTRF, 2 h; stronger effect = lower value;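 active = activity change below a set negative limit, meaning inhibition stronger than a set level, cut at about -70% in these data; inconclusive = activity change between two set negative limits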
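Cell-based HTRF cAMP assay; TSHR cells + compound, TSH EC80 (4nM final), 2 h, 37 deg C. Lysis with anti-cAMP cryptate and cAMP-d2, 30 min RT, read 665/620 nm.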
ELG1 repair inh: blocks ELG1-dependent DNA repair in HEK293T cells | HEK293T ELG1-luciferase reporter, luminescence, 16 h; DNA damage induced by 5-fluorouridine | Potency, µM (titrated, usually from 46.1 µM), for the others: at the top dose activity change, negative = inhibition, actives largely listed as inhibitors | actives 2.3% (n = 330,000) | AID 504467; also: potency is read from the fitted curve at half-maximal effect; nearly all actives have a fitted effect of over 55% in size
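Cells (2,000 per well) received 5-fluorouridine plus test compound or DMSO and were incubated 16 hr at 37 °C, 5% CO2. Luciferase activity was read by luminescence 30 min after ONE-Glo addition; signal suppression marked inhibition of damage-induced ELG1 function.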
Starred values were filed as active, the others as inactive; ! = not confirmed by another sample; [ ] = another dose, or the depositor's remark. Unless noted, calls follow the shape of the dose curve; as a rule, active = well fitted curve in the direction sought with a large enough effect; inconclusive = small, poorly fitted or top-dose-only effect, or another doubt; inactive = no such curve, though single readings can be large; an effect the other way counts as inactive or inconclusive. Unless noted, % is scaled to controls: 0 for no effect and ±100 for the full control effect.

For O=C1OC2(c3ccccc31)c1cc(I)c(O)c(I)c1Oc1c2cc(I)c(O)c1I the results were RORg inh -30%, VP16 counter -22%, B2AR arrestin 0%, TSHR antag -114* and ELG1 repair inh -21%.
For COc1ccc(CCC(=O)OCC(=O)Nc2sccc2C#N)cc1 the results were B2AR arrestin -1%, TSHR antag -12 and ELG1 repair inh inconclusive.
For CSc1ccc(CSCC(=O)N2CCN(S(=O)(=O)c3ccc(C)cc3C)CC2)cc1 the results were B2AR arrestin -2%, TSHR antag -17 and ELG1 repair inh 10µM*.
CCOc1ccc(/C=N/NC(=O)c2nnn(-c3nonc3N)c2-c2cccs2)cc1 was read as RORg inh -33%, VP16 counter -6%, B2AR arrestin 0%, TSHR antag 19 and ELG1 repair inh 1%.
Screening CC(C)(C)C(=O)NC(=S)N1CCc2ccccc21 returned RORg inh 5µM*, VP16 counter inconclusive, B2AR arrestin 0%, TSHR antag -7 and ELG1 repair inh -7%.
`C[C@H](NC(=O)c1nc[nH]c1C(=O)NC1CCN(C(=O)OC(C)(C)C)CC1)C(=O)OC(C)(C)C` gave RORg inh inconclusive, VP16 counter 11µM*, B2AR arrestin 0%, TSHR antag 20 and ELG1 repair inh 0%.
Screening COc1cccc(C(=O)N2N=C(c3ccccn3)CC2(O)C(F)(F)F)c1 (centres undefined) returned RORg inh 2µM*, VP16 counter 5µM*, B2AR arrestin 0%, TSHR antag 6 and ELG1 repair inh -3%.
O=C(CCCCCNC(=O)c1ccccc1)N/N=C/c1ccccc1O was read as RORg inh 6.3µM*, VP16 counter 20µM*, B2AR arrestin 0%, TSHR antag -7 and ELG1 repair inh inconclusive.
For O=C(NCCN1CCOCC1)c1ccccc1OCc1ccccc1 the results were B2AR arrestin -1%, TSHR antag -4 and ELG1 repair inh 10%.
`O=C(Nc1nnc(-c2ccco2)o1)c1ccc([N+](=O)[O-])s1` gave RORg inh 0.89µM*, VP16 counter 2.8µM*, B2AR arrestin 0%, TSHR antag -6 and ELG1 repair inh inconclusive.
`COc1ccc(/C=N/NC(=O)c2nc(-c3ccccc3)n(-c3ccccc3)n2)cc1OC` gave RORg inh 11%, VP16 counter -12%, B2AR arrestin -1%, TSHR antag 8 and ELG1 repair inh 13µM*.
Screening Cc1ncc(CO)c2c1Oc1nc(-c3ccccc3)nc(SCC(=O)N(C)c3ccccc3)c1C2 returned RORg inh 3%, VP16 counter inconclusive, B2AR arrestin 0%, TSHR antag 34 and ELG1 repair inh inconclusive.
Screening C[C@@H](NCCc1ccc(O)cc1)[C@@H](O)c1ccc(O)cc1 returned TSHR antag 13.
`COCCCNC(=S)Nc1ccc(N2CCCCC2)cc1` gave RORg inh 18µM*, VP16 counter inconclusive, B2AR arrestin 0%, TSHR antag -3 and ELG1 repair inh 10%.
`Cc1cccc(N2CCN(S(=O)(=O)c3ccc4c(c3)CC(C)N4C(=O)C3CC3)CC2)c1C` (centres undefined) gave RORg inh 20%, VP16 counter -7%, B2AR arrestin 0%, TSHR antag -1 and ELG1 repair inh inconclusive.
Screening CCOc1ccc(-c2cc(C(=O)N3CCN(C)CC3)c3ccccc3n2)cc1 returned RORg inh 30%, VP16 counter inconclusive, B2AR arrestin 0%, TSHR antag 5 and ELG1 repair inh inconclusive.
For CCOC(=O)[C@H](CCc1ccccc1)N[C@@H](C)C(=O)N1C(=O)N(C)C[C@H]1C(=O)O the results were RORg inh 0% and VP16 counter -10%.
Screening CCCCC#Cc1cncc(C(=O)NN)c1 returned RORg inh 7.9µM*, VP16 counter 7.9µM*, B2AR arrestin 0%, TSHR antag -1 and ELG1 repair inh 1%.
Screening O=[N+]([O-])c1cc(Cl)cc(/C=N\Nc2ccccn2)c1O returned RORg inh 0.56µM*, VP16 counter 1.1µM*, B2AR arrestin 0%, TSHR antag -12 and ELG1 repair inh inconclusive.
For CSC(=NC#N)N1CCN(c2ccccc2)CC1 the results were RORg inh -32%, VP16 counter inconclusive, B2AR arrestin 0%, TSHR antag 13 and ELG1 repair inh inconclusive.
CCc1cc2cc(C)cc(C)c2nc1SCC(=O)N1CCN(C(=O)c2ccco2)CC1 was read as RORg inh 13%, VP16 counter 6%, B2AR arrestin -4%, TSHR antag 5 and ELG1 repair inh 8.2µM*.
Screening CCCC(=O)Nc1nc(C(=O)OCC)cs1 returned RORg inh 14%, VP16 counter -7%, B2AR arrestin 0%, TSHR antag 0 and ELG1 repair inh 29%.
O=C(NNc1ncnc2c1cnn2-c1ccc(F)cc1)c1ccco1 was read as RORg inh 8.9µM*, VP16 counter 10µM*, B2AR arrestin -1%, TSHR antag -6 and ELG1 repair inh 5%.
For COCCn1c(=O)c(CCc2ccccc2)nc2cnc(OCc3ccccc3)nc21 the results were RORg inh -2% and VP16 counter -3%.
Screening C=C(C)C(O)/C=C/c1ccc(C)cc1 (centres undefined) returned RORg inh 5%[10 µM] and VP16 counter -2%[10 µM].
`CCOC(=O)C1=C(C)N(C[C@@H]2CC[C@@H](Cc3ccc(-c4ccccc4)cc3)O2)C(=O)NC1C1CC1` (some centres undefined) gave B2AR arrestin 0%, TSHR antag 1 and ELG1 repair inh inconclusive.
Screening O=C(/C=C/c1ccco1)NC(=S)Nc1ccc(O)c(-c2nc3ccccc3s2)c1 returned RORg inh 2µM*, VP16 counter 2µM*, B2AR arrestin -1%, TSHR antag 17 and ELG1 repair inh inconclusive.
`COc1ccc(-c2nc(-c3ccccc3)c(Nc3ccc4ccccc4c3)o2)cc1` gave RORg inh inconclusive and VP16 counter 3%.
`O=C(CN1CCN(C(=O)c2cncn2-c2ccccc2)CC1)Nc1ccccc1Cl` gave B2AR arrestin 0%, TSHR antag 2 and ELG1 repair inh 14%.
`COc1cccc(-c2nc(C(=O)NCCCN3CCOCC3)cc3c2[nH]c2ccccc23)c1` gave RORg inh 1%, VP16 counter -26%, B2AR arrestin 0%, TSHR antag -14 and ELG1 repair inh inconclusive.
For Oc1ccccc1/C=N/Nc1ccnc(SCc2ccccc2)n1 the results were RORg inh 0.35µM*, VP16 counter 0.32µM*, B2AR arrestin inconclusive, TSHR antag 1 and ELG1 repair inh 14%.
`CCCN(Cc1ccccc1)C(=S)NC(=O)c1ccccc1[N+](=O)[O-]` gave RORg inh 0.35µM*, VP16 counter 1µM*, B2AR arrestin 0%, TSHR antag -3 and ELG1 repair inh inconclusive.

Source: PubChem
